Screens (PubChem BioAssay)
Only some compounds are listed: those with a hit (about 3.4% of all), similar ones and a draw of the others.
FBW7 activator = human FBW7 E3 ligase activation, primary screen; AlphaScreen FBW7–phospho-cyclin E peptide binding, activator screen; 0.13% of 650,000 active; Q969H0; normalized activity (activation), % at 26.1 µM; in the data active means normalized activity above about 1.9%;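 further: purified mutant Fbw7 with reduced substrate affinity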
MITF inh = inhibitors of human MITF. O75030. AlphaScreen MITF homodimerization, bead proximity signal. inhibition, % at 2.6 µM. 0.91% of 650,000 active. AID 1259374; in the data active means inhibition above about 50%
GPR151 ag = activates the human receptor GPR151; activation, % at 11.2 µM; PathHunter beta-arrestin GPR151 cells, luminescence; 1% of 650,000 active; in the data active means activation above about 4.9%
Target sequence (Q8TDV0 whole entry, looked up): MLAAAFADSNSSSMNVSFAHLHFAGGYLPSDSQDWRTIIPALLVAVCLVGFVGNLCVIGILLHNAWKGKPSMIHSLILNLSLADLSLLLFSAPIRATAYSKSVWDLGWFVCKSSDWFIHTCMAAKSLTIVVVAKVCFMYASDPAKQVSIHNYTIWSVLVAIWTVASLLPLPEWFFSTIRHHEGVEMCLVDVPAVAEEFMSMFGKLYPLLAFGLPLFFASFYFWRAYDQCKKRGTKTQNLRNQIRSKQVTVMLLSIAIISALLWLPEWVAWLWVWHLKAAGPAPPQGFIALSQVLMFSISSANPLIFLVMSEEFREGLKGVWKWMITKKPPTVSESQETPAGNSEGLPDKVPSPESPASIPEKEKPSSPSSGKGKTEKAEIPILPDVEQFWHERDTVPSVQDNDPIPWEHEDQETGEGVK
TEAD-YAP block = TEAD-YAP interaction inhibition; HEK-TIYL cells, TEAD-Gal4/YAP UAS-luciferase luminescence; inhibition, % at 9.12 µM; 1.4% of 640,000 active; AID 1259422; in the data active means inhibition above about 32%
Hits are given with their value; i = inactive.

SMILES | FBW7 activator | MITF inh | GPR151 ag | TEAD-YAP block
O=C(Nc1ccc(C(=O)N2CCCC2)cc1)c1ccc(Br)o1 | i | i | i | i
O=[N+]([O-])c1ccc(Oc2ccc(S(=O)(=O)Nc3ccccc3)cc2)cc1 | i | i | i | i
O=Cc1s/c(=N\S(=O)(=O)c2ccccc2)n(CCCCl)c1Cl | i | i | i | 45
CC1Oc2nc3ccccc3cc2CN(Cc2ccc(F)cc2)C1=O (stereo not drawn) | i | i | i | 32
Cc1ccccc1NC(=S)Nc1cccnc1 | i | i | i | i
COc1ccc(OCC(=O)Nc2ccc(-c3nc4ccc(C)cc4s3)cc2)cc1 | i | i | i | 38.9
O=C(CSc1nc2ccc([N+](=O)[O-])cc2[nH]1)Nc1ccc(F)c(F)c1 | i | i | i | 69
O=C(O)CCc1ccc(-c2cnn3c(NCc4ccco4)ccnc23)cc1 | i | i | i | 33
Cc1cccc(N2CCN(C(=O)c3ccncc3)CC2)c1C | i | i | i | 50
CC(=O)NC(c1ccc(C(C)C)cc1)c1cc(Cl)c2cccnc2c1O (stereo not drawn) | i | i | i | 38
COC(=O)N1CCc2cc(OC)c(OC)cc2C1c1ccccc1 (stereo not drawn) | i | i | i | i
Cc1ccnc(NC(=O)c2cc3ccccc3o2)c1 | i | i | i | 56
CC1CN(CCNC(=O)c2cccs2)Cc2ccccc2O1 (stereo not drawn) | i | i | i | i
N/C(CC(=O)NC1CCCCC1)=N\OCC(=O)NC(c1ccccc1)c1ccccc1 | i | i | i | i
CNc1nc(-c2ccc3c(c2)CCN3C(=O)C2CC2)c(C)s1 | i | i | i | i
CCc1cc(=O)[nH]c(-n2nc(C)cc2NC(=O)CC2CCCC2)n1 | i | i | i | 58
Cc1sc(NC(=O)Cc2cccs2)nc1-c1ccc2c(c1)CC(C)N2S(C)(=O)=O (stereo not drawn) | i | i | i | 52
COc1ccc(C(=O)N2CCN(Cc3ccc4c(c3)OCO4)CC2)cc1[N+](=O)[O-] | i | i | i | 45
O=C(Cc1ccccc1)NC(c1ccccc1Cl)c1ccc2cccnc2c1O (stereo not drawn) | i | i | i | 84
Oc1ccc(Br)cc1CN1CCN(Cc2c[nH]c3ccccc23)CC1 | i | 58 | i | i
CC1(C)CC(=O)C2=C(C1)OC1=C(C(=O)CC(C)(C)C1)C2c1cccs1 | i | i | i | i
COc1cc(OC)c(OC)cc1CNC1CCCc2ccccc21 (stereo not drawn) | i | i | i | i
COc1ccc(CCNc2nc(Nc3ccc4ncccc4c3)ncc2C)cc1 | i | i | i | 33
COc1cc2nc(-c3cccc(N)c3)nc(Nc3ccc(Oc4ccccc4)cc3)c2cc1OC | i | i | i | 36
O=C1CC(c2ccc3c(c2)OCCO3)Oc2ccc([N+](=O)[O-])cc21 (stereo not drawn) | i | i | i | 52
SMILES | FBW7 activator | MITF inh | GPR151 ag | TEAD-YAP block
c1cnc(Nc2nc(NC3CC3)c3ncn(C4CCCCC4)c3n2)cn1 | i | i | i | 41.8
C=CCOc1ccc(C(=O)N2CCc3c(nc(N4CC(C)OC(C)C4)[nH]c3=O)C2)cc1 (stereo not drawn) | 7.4 | i | i | i
COc1cc(/C=C2\C(=O)NC(=O)N(c3ccc(C(=O)O)cc3)C2=O)ccc1O | i | i | i | i
O=C(Nc1nncs1)c1cccc(Br)c1 | i | i | i | i
c1ccc(CN2CCN(C3CCN(Cc4cccnc4)CC3)CC2)cc1 | i | i | i | i
OC(CN1C2=NCCN2c2ccccc21)c1ccc2c(c1)OCO2 (stereo not drawn) | i | i | i | 54.7
CC(=O)N1CCc2c(sc(NC(=O)c3ccccc3C)c2C#N)C1 | i | i | i | 50.5
CN1CCN(c2ccc(-c3cccc(C(=O)NCc4nc5ccccc5[nH]4)n3)cc2)CC1 | i | i | i | 49
OCC1CCN(C2CCCN(Cc3ccc4nsnc4c3)C2)CC1 (stereo not drawn) | i | i | i | i
C=CCSc1nnc2c(n1)OC(c1cccc(OC)c1OCC(=O)O)Nc1ccccc1-2 (stereo not drawn) | i | i | i | i
CCOc1cccc(N2C(=O)/C(=C/C3C(=O)N(c4ccccc4)N=C3C)C(=O)NC2=S)c1 (stereo not drawn) | i | i | i | i
CC(C)c1cc(C(=O)Nc2ccc(Cl)cn2)nn1-c1nc2ccccc2s1 | i | i | i | 46
COc1ccc(/C=C\C(=O)Nc2c3c(nn2-c2cccc(C)c2C)CS(=O)(=O)C3)cc1OC | i | i | i | i
COc1cc2c(-c3ccccc3Cl)nc3c(c(C)nn3-c3ccccc3)c2cc1OC | i | i | i | 40.1
COc1ccc2ccccc2c1C(=O)/C=C/c1cccnc1 | i | i | i | 85
CC(C)Oc1cc(O)c2c(=O)c(-c3ccc(O)cc3)coc2c1 | i | i | i | 57
CC(=O)C1=C(c2ccc(Cl)cc2)N(C(C)=O)n2c(nnc2-c2ccccc2)S1 | i | i | i | i
CCCC(c1nnnn1CCOC)N1CCN(c2cc(Cl)ccc2C)CC1 (stereo not drawn) | i | i | i | i
CC(C(=O)Nc1ccc(Br)cc1F)N1Cc2ccccc2C1=O (stereo not drawn) | i | i | i | i
